# From the supplement of paper PMC8728848
# About 410 targets per protein were measured; listed, in parts, are those with the strongest signals and a random draw of the rest.
# B1: B3GalT2 (Rattus norvegicus) (protein)
# chain: LMLQWRRRHCCFAKMSWNAKRSLFRTHLMGVLSLVFLFAMFLFFNHHDWLPGRPGFKENPVTYTFRGFRSTKTETNQSSLRNIWKEVVPQTLRPQTATNSNNTELSPQGVTGLENTLSANGSIYNEKGTGHPNSYHFKYIINEPEKCQEKSPFLILLIAAEPGQIEARRAIRQTWGNETLAPGIQITRIFLLGISIKLNGYLQHAIQEESIQYHDIIQQEYLDTYYNLTIKTLMGMNWVATYCPHTPYVMKTDSDMFVNTEYLIHKLLKPDLPPRHNYFTGYLMRGYAPNRNKDSKWYMPPDLYPSERYPVFCSGTGYVFSGDLAEKIFKVSLGIRRLHLEDVYVGICLAKLRVDPVPPPNEFVFNHWRVSYSSCKYSHLITSHQFQPSELIKYWNHLQQNKHNACVNAAKEKAGRYRHRKLH
# How the values were obtained:
# Test in all cases: glycan array binding signal (z-score within array); higher = stronger binding
# Details in all cases: glycan notation: IUPAC condensed, linker removed
# Fuc(a1-2)Gal(b1-3)GlcNAc = target: Fuc(a1-2)Gal(b1-3)GlcNAc
# Method in brief: (§1)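 Glycan array binding is given as a within-array Z-score, which can be read as non-binding when negative. The arrays, 3228 of them, came from the Consortium for Functional Glycomics database and were retained only where the protein sequence was available. Z-scores were averaged across arrays of the same protein sequence at different concentrations or buffers and across linkers.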
# [1] = target: Fuc(a1-2)Gal(b1-3)GlcNAc6S
# Method in brief: as §1
# Fuc(a1-2)Gal(b1-4)Glc = target: Fuc(a1-2)Gal(b1-4)Glc
# Method in brief: as §1
# [2] = target: Fuc(a1-2)Gal(b1-4)GlcNAc(b1-3)GalNAc
# Method in brief: as §1
# [3] = target: Fuc(a1-2)Gal(b1-4)[Fuc(a1-3)]GlcNAc(b1-2)[Fuc(a1-2)Gal(b1-4)[Fuc(a1-3)]GlcNAc(b1-4)]Man(a1-3)[Fuc(a1-2)Gal(b1-4)[Fuc(a1-3)]GlcNAc(b1-2)Man(a1-6)]Man(b1-4)GlcNAc(b1-4)GlcNAc
# Method in brief: as §1
# [4] = target: Fuc(a1-2)Gal6S(b1-3)GlcNAc
# Method in brief: as §1
# [5] = target: Fuc(a1-2)[GalNAc(a1-3)]Gal(b1-3)GlcNAc(b1-2)Man(a1-3)[Fuc(a1-2)[GalNAc(a1-3)]Gal(b1-3)GlcNAc(b1-2)Man(a1-6)]Man(b1-4)GlcNAc(b1-4)GlcNAc
# Method in brief: as §1
# [6] = target: Fuc(a1-2)[GalNAc(b1-3)]Gal
# Method in brief: as §1
# [7] = target: Fuc(a1-3)[Gal(b1-4)]GlcNAc(b1-3)Gal(b1-4)[Fuc(a1-3)]GlcNAc(b1-3)Gal(b1-4)[Fuc(a1-3)]GlcNAc
# Method in brief: as §1
# [8] = target: Fuc(a1-3)[Gal3S(b1-4)]Glc
# Method in brief: as §1
# [9] = target: Fuc(a1-3)[GalNAc(b1-4)]GlcNAc6S
# Method in brief: as §1
# [10] = target: Gal(a1-3)Gal(b1-4)GlcNAc(b1-2)Man
# Method in brief: as §1
# [11] = target: Gal(a1-3)[Gal(a1-4)]Gal(b1-4)GlcNAc
# Method in brief: as §1
# [12] = target: Gal(b1-3)GalNAc(a1-3)[Fuc(a1-2)]Gal(b1-4)Glc
# Method in brief: as §1
# [13] = target: Gal(b1-3)GlcNAc(b1-2)Man(a1-3)[Gal(b1-3)GlcNAc(b1-2)Man(a1-6)]Man(b1-4)GlcNAc(b1-4)[Fuc(a1-6)]GlcNAc
# Method in brief: as §1
# [14] = target: Gal(b1-3)GlcNAc(b1-2)Man(a1-3)[GlcNAc(b1-4)][Gal(b1-3)GlcNAc(b1-2)Man(a1-6)]Man(b1-4)GlcNAc(b1-4)GlcNAc
# Method in brief: as §1
# [15] = target: Gal(b1-3)GlcNAc(b1-3)Gal(b1-4)GlcNAc(b1-3)Gal(b1-4)GlcNAc(b1-2)[Gal(b1-3)GlcNAc(b1-3)Gal(b1-4)GlcNAc(b1-3)Gal(b1-4)GlcNAc(b1-6)]Man(a1-6)[Gal(b1-3)GlcNAc(b1-3)Gal(b1-4)GlcNAc(b1-3)Gal(b1-4)GlcNAc(b1-2)Man(a1-3)]Man(b1-4)GlcNAc(b1-4)[Fuc(a1-6)]GlcNAc
# Method in brief: as §1
# [16] = target: Gal(b1-3)GlcNAc(b1-3)GalNAc
# Method in brief: as §1
# [17] = target: Gal(b1-3)GlcNAc(b1-6)[Gal(b1-3)]GalNAc
# Method in brief: as §1
# [18] = target: Gal(b1-4)GlcNAc(b1-2)Man(a1-3)[Gal(b1-4)GlcNAc(b1-2)Man(a1-6)]Man(b1-4)GlcNAc(b1-4)GlcNAc
# Method in brief: as §1
# [19] = target: Gal(b1-4)GlcNAc(b1-2)Man(a1-3)[GlcNAc(b1-2)Man(a1-6)]Man(b1-4)GlcNAc(b1-4)GlcNAc
# Method in brief: as §1
# [20] = target: Gal(b1-4)GlcNAc(b1-3)Gal(b1-4)GlcNAc
# Method in brief: as §1
# Gal3S(b1-3)GalNAc = target: Gal3S(b1-3)GalNAc
# Method in brief: as §1
# Gal6S(b1-3)GlcNAc = target: Gal6S(b1-3)GlcNAc
# Method in brief: as §1
# Gal6S(b1-4)GlcNAc = target: Gal6S(b1-4)GlcNAc
# Method in brief: as §1
# GalNAc(a1-3)GalNAc = target: GalNAc(a1-3)GalNAc
# Method in brief: as §1
# [21] = target: GalNAc(a1-3)GalNAc(b1-3)Gal(a1-4)Gal(b1-4)Glc
# Method in brief: as §1
# [22] = target: GalNAc(b1-3)Gal(a1-4)Gal(b1-4)GlcNAc(b1-3)Gal(b1-4)Glc
# Method in brief: as §1
# [23] = target: GlcNAc(b1-3)Gal(b1-4)GlcNAc(b1-2)Man(a1-3)[GlcNAc(b1-3)Gal(b1-4)GlcNAc(b1-2)Man(a1-6)]Man(b1-4)GlcNAc(b1-4)GlcNAc
# Method in brief: as §1
# [24] = target: GlcNAc(b1-3)Gal(b1-4)GlcNAc(b1-3)Gal(b1-4)GlcNAc(b1-3)Gal(b1-4)GlcNAc(b1-3)Gal(b1-4)GlcNAc(b1-2)[GlcNAc(b1-3)Gal(b1-4)GlcNAc(b1-3)Gal(b1-4)GlcNAc(b1-3)Gal(b1-4)GlcNAc(b1-3)Gal(b1-4)GlcNAc(b1-6)]Man(a1-6)[GlcNAc(b1-3)Gal(b1-4)GlcNAc(b1-3)Gal(b1-4)GlcNAc(b1-3)Gal(b1-4)GlcNAc(b1-3)Gal(b1-4)GlcNAc(b1-2)Man(a1-3)]Man(b1-4)GlcNAc(b1-4)[Fuc(a1-6)]GlcNAc
# Method in brief: as §1
binder,measurement,setting,value
B1,glycan array binding signal (z-score),Fuc(a1-2)Gal(b1-3)GlcNAc,0.359
same,glycan array binding signal (z-score),[1],-0.012
same,glycan array binding signal (z-score),Fuc(a1-2)Gal(b1-4)Glc,-0.322
same,glycan array binding signal (z-score),[2],0.324
same,glycan array binding signal (z-score),[3],-0.914
same,glycan array binding signal (z-score),[4],0.207
same,glycan array binding signal (z-score),[5],-0.832
same,glycan array binding signal (z-score),[6],3.23
same,glycan array binding signal (z-score),[7],-0.328
same,glycan array binding signal (z-score),[8],0.499
same,glycan array binding signal (z-score),[9],2.41
same,glycan array binding signal (z-score),[10],-0.684
same,glycan array binding signal (z-score),[11],0.28
same,glycan array binding signal (z-score),[12],-0.035
same,glycan array binding signal (z-score),[13],-0.68
same,glycan array binding signal (z-score),[14],-0.55
same,glycan array binding signal (z-score),[15],2.97
same,glycan array binding signal (z-score),[16],0.129
same,glycan array binding signal (z-score),[17],0.217
same,glycan array binding signal (z-score),[18],-0.8
same,glycan array binding signal (z-score),[19],-0.763
same,glycan array binding signal (z-score),[20],0.439
same,glycan array binding signal (z-score),Gal3S(b1-3)GalNAc,0.283
same,glycan array binding signal (z-score),Gal6S(b1-3)GlcNAc,2.69
same,glycan array binding signal (z-score),Gal6S(b1-4)GlcNAc,-0.022
same,glycan array binding signal (z-score),GalNAc(a1-3)GalNAc,-0.798
same,glycan array binding signal (z-score),[21],-0.606
same,glycan array binding signal (z-score),[22],-0.596
same,glycan array binding signal (z-score),[23],-0.524
same,glycan array binding signal (z-score),[24],-1.04
